High-throughput results as filed in PubChem BioAssay.
Rows were chosen to be rich in hits. Some 7.9% of all compounds tested hit in one or more screens of this group.
MARV entry inh: Marburg virus entry inhibition. Potency, µM (titrated, usually from 37.8 µM), without a hit: at the highest dose activity change, negative = inhibition, most hits filed as inhibitors. Marburg virus pseudotyped entry inhibition, cell reporter. 300,000 compounds, 1.8% hits; calls by dose curve; tested in HEK293 cells; note: potency is the fitted concentration of half-maximal effect
FMDV antiviral: blocks foot and mouth disease virus | AID 1159524 | FMDV antiviral cell-based qHTS | Potency, µM (highest dose often 57.9 µM), for the others: top-dose activity change, negative = inhibition, most hits filed as inhibitors | 410,000 compounds, 1.2% hits; calls by dose curve; tested in HEK293T cells; note: read-out not given here; potency is the fitted concentration of half-maximal effect; nearly all actives have a fitted effect of over 45% in size
HCV inh: blocks hepatitis C virus. Huh7.5.1 HCVcc-Cre infection, luciferase reporter, 44 h. Potency, µM (titrated, usually from 41.8 µM), without a hit: at the top dose activity change, negative = inhibition, actives largely listed as inhibitors. 340,000 compounds, 3.4% hits; active = well fitted inhibition curve with a large enough effect; inconclusive = small, poorly fitted or top-dose-only effect, or another doubt; inactive = no such curve, though single readings can be large or run the other way; note: potency is the fitted concentration of half-maximal effect
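HCVcc-Cre virus at an moi near 0.5 was added right after compound to cells cultured 4 h from seeding (1,000 cells/well). Luciferase activity was determined 44 h later, 15 min after substrate addition at RT.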
LASV entry inh: Lassa virus entry inhibition | Lassa virus pseudotype entry inhibition, cell reporter | Potency, µM (titrated, usually from 37.9 µM), without a hit: at the highest dose activity change, negative = inhibition, hits mostly inhibitors | 300,000 compounds, 1.2% hits | AID 540256; calls by dose curve; tested in HEK293 cells; note: potency is the fitted concentration of half-maximal effect; nearly all actives have a fitted effect of over 50% in size
HCMV antiviral: blocks human cytomegalovirus replication; HFF cells, HCMV-luciferase reporter, 72 h; active compounds read low; 410,000 compounds, 4.5% hits; activity change, negative = inhibition, % at 57.5 µM; in the data active = activity change below about -60%; inconclusive = no clear call, values can overlap the other calls; inactive = above about -39%
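Human foreskin fibroblasts infected with luciferase-reporter HCMV at MOI 1 PFU/cell, compounds at two doses. Luciferase measured 72 h post infection; normalized to buffer-only basal and Salinomycin (10uM) controls.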
An asterisk follows results filed as active; ? = inconclusive; . = no result shown; + = active, no number; ! = a repeat was not active; [ ] = dose if it differs, or a comment. % is set by controls: 0 for no effect and ±100 for the full control effect.

SMILES	MARV entry inh	FMDV antiviral	HCV inh	LASV entry inh	HCMV antiviral
Cc1c(C(=O)N/N=C/c2ccc(N(C)C)cc2)[nH]c2ccc(Cl)cc12	-23.3%	41.4%	?	?	-76.4*
Cc1cc(O)cc(O)c1-c1onc(C(F)(F)F)c1-c1cscn1	?	?	?	-26.3%	-71.4*
COc1ccccc1C(=O)N[C@@H]1c2ccccc2C2(CCN(Cc3nccs3)CC2)[C@H]1OC	.	-13.7%	.	.	.
COc1ccc(CN2CCNC(=O)C2CC(=O)N(C)CCCN2CCOCC2)cc1C (stereo not drawn)	.	-3.2%	16.7%	.	-32.0
Cc1ccc(/C=C(\C#N)C(=O)N2CCCC2)c(C)c1	6.7%[46.1 µM]	23.0%	13.2%	21.0%[46.1 µM]	-15.7
CCc1ccc(C(C)NC(=S)NC2CCCCC2)cc1 (stereo not drawn)	.	-11.4%	?	.	.
Cc1nnc(N(CCC#N)CCC#N)s1	?	-16.5%	24.0%	20.6%	-71.7*
O=C1C=C(NC2=CC3OC(c4ccccc4)OCC3OC2=O)CCC1 (stereo not drawn)	?	17.8µM*	?	10µM*	26.2
COc1ccc(OC)c(NC(=O)Cn2ccn(-c3ccc(F)cc3)c(=O)c2=O)c1	.	-4.0%	.	-3.5%[46.1 µM]	-0.6
Cc1cc2nc(CCN(C(=S)NCC3CCCO3)C3CCCC3)[nH]c2cc1C (stereo not drawn)	.	-0.1%	11.2µM*	.	-62.9*
O=C(Nc1nccs1)c1ccc(S(=O)(=O)NCc2cccs2)cc1	-11.5%	.	10µM*	-28.9%	?
c1ccc(CNc2ncnc3nc[nH]c23)cc1	.	-2.9%	-42.0%	.	30.2
CCn1c(SCC(=O)N/N=C/c2ccc(C)o2)nnc1-c1ccc(C(C)(C)C)cc1	-20.9%	31.6µM*	?	?	-11.2
CN(C)c1ccc(C(=O)Nc2ccc(-c3nc4ccccc4o3)cc2)cc1	.	5.9%	.	?	-6.6
O=C1C(N2CCOCC2)=C(n2nnc3ccccc32)C(=O)c2ccccc21	7.94µM*	10µM*	7.08µM*	?	-100.4*
O=C(Nc1nc(-c2ccccn2)cs1)c1ccc(Cl)s1	.	-8.3%	?	.	-96.4*
Cc1nn(C)c(Oc2ccccc2)c1CCNC(=O)C(C)(C)C	.	-13.8%	-0.1%	.	-83.5*
O=C(O)CSCc1nc2scc(-c3ccccc3)c2c(=O)[nH]1	-7.6%[14.2 µM]	-12.8%	11.4%	-2.2%	29.1
Cc1ccc(S(=O)(=O)Nc2ccc3nc(-c4cccn4C)[nH]c3c2)cc1	?	23.4%	11.2µM*	?	30.3
Cc1ccc(-c2noc(CCC(=O)N3CCN(c4cccc(C(F)(F)F)c4)CC3)n2)cc1	?	?	11.2µM*!	?	-21.1
CCN1[C@@H]2c3ccc(-c4ccc(OC)cc4)c(=O)n3C[C@@H]2[C@@H](CO)[C@@H]1C(=O)NCCN1CCCCC1	.	.	.	.	10.0
COc1cc(C(=O)N2CC(=O)Nc3ccccc32)cc(OC)c1OC	.	-16.3%	.	.	-16.5
COc1cc(/C=C/C(=O)c2ccc(O)cc2)ccc1OCC#N	?	28.2µM*	?	1.58µM*	-98.2*
CCOC(=O)C1CCCN(C(=S)Nc2ccc(F)cc2)C1 (stereo not drawn)	0.7%[14.2 µM]	20.1%	7.6%	-8.2%	-29.2
CN(C)NC(=S)Nc1cccc(C(F)(F)F)c1	18.6%[46.1 µM]	-19.4%	-1.5%	2.7%	8.8
SMILES	MARV entry inh	FMDV antiviral	HCV inh	LASV entry inh	HCMV antiviral
COc1ccc(OC(=O)N2CCOCC2)cc1	.	42.7%	3.5%	.	64.6
O=C1Nc2ccccc2[C@@]12O[C@H](COc1ccccc1)CC1=C2CCC1	9.8%[14.2 µM]	.	.	.	.
CC(=O)N1CCc2cc(S(=O)(=O)NCCC(=O)NCCc3ccccc3)ccc21	13.9%[46.1 µM]	?	-7.9%	-14.9%	-23.4
Cc1cc(/C=C2\SC(=S)N(C)C2=O)c(C)n1-c1ccccc1O	?	?	7.08µM*	?	0.0
CC1=C(C(=O)Nc2ccccc2)C(c2cccnc2)n2nc(SCc3ccccc3Cl)nc2N1 (stereo not drawn)	5.6%[46.1 µM]	-19.3%	.	12.6%[46.1 µM]	-2.4
O=C(c1ccc2c(c1)OCO2)N(Cc1ccco1)C1(C(=O)NC2CCCCC2)CCCCC1	?	-20.1%	10µM*	?	-33.6
O=C(N/N=C/c1ccc2c(c1)OCO2)c1cc(-c2ccncc2)nc2ccccc12	?	-22.5%	?	?	?
C[C@@H]1CN(C2CCN(C(=O)c3ccccc3Cl)CC2)C[C@H](C)O1	-18.9%[46.1 µM]	.	.	.	.
O=C(Nc1ccc(Oc2ccc(NC(=O)c3ccco3)c(NC(=O)c3ccco3)c2)cc1)c1ccco1	?	.	25.1µM*	9.1%	?
O=C(COC(=O)COc1ccccc1)Nc1ncc([N+](=O)[O-])s1	?	13.5%	17.0%	5.8%	32.7
Cc1ccccc1OCc1nnc(SCc2cc(=O)c3ccc(C)c(C)c3[nH]2)n1C	.	-34.9%	.	2.3%[46.1 µM]	0.2
CC(=O)Nc1ccc(N=Nc2ccccc2)cc1[N+](=O)[O-]	10.4%	62.4%	-24.4%	?	31.5
CCn1c2ccc(C)cc2c2nnc(SCCN3CCCCC3)nc21	?	-24.7%	?	-20.9%	-21.0
CCCCn1c(/N=C/c2ccccc2NS(=O)(=O)c2ccc(C)cc2)nc2ccccc21	?	-14.8%	17.8%	?	-24.9
CS(=O)(=O)c1ccc(N)c(SSc2cc(S(C)(=O)=O)ccc2N)c1	.	4.3%	-11.7%	.	-82.4*
O=C(c1noc2c1CCCC2)N1CCc2c([nH]c3ccccc23)C1c1ccccn1 (stereo not drawn)	?	5.7%	-24.0%	-19.2%	-61.9*
CCCCN1CC[C@@H]2C=CC[C@H](C(=O)OC)[C@@H]2C1=O	.	-13.8%	24.9%	.	-11.5
COc1ccc(CCNC(=O)CCN2C(=O)COc3ccccc32)cc1OC	-7.7%	.	-0.8%	2.6%	-28.8
Cn1c(=O)[nH]c(=O)c2c1nc(CN1CCN(c3cccc(Cl)c3)CC1)n2CCCc1ccccc1	-1.9%	?	4.0%	.	34.7
CN(Cc1cccc(-c2ccncc2)c1)C(=O)Oc1ccccc1Cl	.	20µM*	.	.	.
Cc1ccc(NS(=O)(=O)c2ccc(-c3cc(C)no3)cc2)c(C)c1	.	-27.2%	.	?	-65.1*
COc1cccc(N=C(N)N=C(N)N)c1	.	-16.7%	8.5%	.	4.0
CCCCSc1nnc2n(-c3cccc(C)c3)c(=O)c3c4c(sc3n12)CCCC4	-6.6%[46.1 µM]	-10.1%	.	19.9%[46.1 µM]	-37.5
CCN(CC)S(=O)(=O)c1cc(C(=O)Nc2cc(C)[nH]n2)ccc1Cl	.	53.3%	?	.	.
O=C(Cc1ccccc1)N1CC(=O)N2[C@@H](CO)[C@@H](c3ccc(Br)cc3)[C@@H]2C1	.	.	.	.	0.7
COc1ccc(S(=O)(=O)NCCc2sc3nc(-c4ccc(C)cc4)nn3c2C)cc1F	.	-20.1%	.	-26.3%[46.1 µM]	-73.8*
